Results filed as inconclusive are left out. Active and inactive are the calls of the source. Calls come from the whole dose curve; as a rule, active = well fitted activation curve with a large enough effect in the signal ratio in the repeat runs, with a control signal flat (not every such curve was filed as active); inconclusive = weak or mixed curves; inactive = flat fitted curve, though single readings scatter; the % refers to the signal ratio.
Assay: qHTS assay for small molecule activators of the heat shock response signaling pathway (AID 743210)
Conditions: HeLa HSE-bla reporter, beta-lactamase ratio, 5 h; series mostly up to 62.6 µM; activation: at the top concentration
Source text: U.S. Tox21 Program National Center for Advancing Translational Sciences [NCATS] NIH Chemical Genomics Center [NCGC] U.S. Environmental Protection Agency [EPA] National Institutes of Environmental Health Sciences [NIEHS] National Toxicology Program [NTP] U.S. Food and Drug Administration [FDA] Tox21 Assay Overview: Various chemicals, environmental and physiological stress conditions may lead to the activation of heat shock response/ unfolded protein response (HSR/UPR). There are three heat shock transcription factors (HSFs) (HSF-1, -2, and -4) mediating transcriptional regulation of the human HSR. To identify the compounds that activate HSR signaling, HSE-bla HeLa cell line (Invitrogen, Carlsbad, CA, USA) containing a beta-lactamase reporter gene under the control of the heat shock response elements was used to screen the Tox21 10K compound library.
Tox21 Assay Protocol Summary: The CellSensor HSE-bla HeLa cells (Invitrogen, Carlsbad, CA, USA) were dispensed at 1500 cells/6uL/well into 1536-well black wall/clear bottom plates using a Multidrop combi (Thermo Fisher Scientific, Waltham, MA) dispenser. After the assay plates were incubated at 37 C and 5% CO2 overnight, 23 nL of compounds dissolved in DMSO, positive controls or DMSO only was transferred to the assay plate by a Pintool station (Kalypsys, San Diego, CA). The plates were incubated at 37 C for 5 h. After 1 uL of LiveBLAzerTM B/G FRET substrate was added using a Flying Reagent Dispenser (Beckman Coulter, Indianapolis, IN, USA), the plates were incubated at room temperature for 2.5 h, and fluorescence intensity was measured by an Envision plate reader (PerkinElmer, Shelton, CT).
% is set by controls: 0 for no effect and ±100 for the full control effect.

Structure (SMILES) | activation
C[C@@H]1CCC[C@H](C)N1CCCC(O)(c1ccccc1)c1ccccn1 (stereo not given in full) | -0.24% (inactive)
CCCc1ncc(C(=O)O)s1 | 0.05% (inactive)
COc1cc(NS(=O)(=O)c2ccc(N)cc2)ncn1 | -1.6% (inactive)
O=C(O)COc1ccc2ccccc2c1 | 0.12% (inactive)
CCO/C=C1\N=C(c2ccccc2)OC1=O | -2.14% (inactive)
CC(=O)Nc1ccc(OCCOCCOc2ccc(NC(C)=O)cc2)cc1 | -0.885% (inactive)
COC(=O)c1ccccc1Cl | -1.59% (inactive)
O=C(O)CCCCCCCCCC(=O)O | 0.0551% (inactive)
CC(C)=CCC/C(C)=C\C#N | 1.02% (inactive)
CCOc1ccccc1OCCN[C@H](C)Cc1ccc(OC)c(S(N)(=O)=O)c1 | -0.894% (inactive)
CN(C)c1ccncc1 | 0.289% (inactive)
CCCC(=O)OC | 1.2% (inactive)
C/C=C(\C)C=O | -0.0831% [at 81.1 µM] (inactive)
Clc1cc(Cl)c(Cl)c(Cl)c1Cl | 0.251% (inactive)
CCCCCCCCOCCC#N | -0.675% (inactive)
CCCCCC(=O)CC | 0.882% [at 81.1 µM] (inactive)
C[C@]12C=CC(=O)C=C1[C@@H](F)C[C@@H]1[C@@H]2[C@@H](O)C[C@@]2(C)[C@H]1CC[C@]2(O)C(=O)CO | 0.475% (inactive)
CCOC(=O)[C@H](CCc1ccccc1)N[C@H]1CS[C@H](c2cccs2)CN(CC(=O)O)C1=O | -0.0874% (inactive)
CCCCCCC(=O)c1ccccc1 | 0.799% (inactive)
CN(C)CCc1c[nH]c2ccc(CS(=O)(=O)N3CCCC3)cc12 | 0.241% (inactive)

Structure (SMILES) | activation
CCCC[O][Al]([O]CCCC)[O]CCCC | -1.02% (inactive)
C=CC(=O)CC | -0.176% [at 81.1 µM] (inactive)
C[C@@H]1NC(=O)[C@@H](N)CNC(=O)[C@H](C2CCNC(N)=N2)NC(=O)/C(=C/NC(N)=O)NC(=O)[C@H](CNC(=O)C[C@@H](N)CCCN)NC1=O (stereo not given in full) | -0.65% [at 0.55 µM] (inactive)
Cc1cc2c(cc1CC(=O)c1sccc1S(=O)(=O)Nc1onc(C)c1Cl)OCO2 | 0.704% (inactive)
O=C(CCBr)N1CCN(C(=O)CCBr)CC1 | -0.466% (inactive)
CCCCCCCCC1CO1 (stereo not given) | -0.825% [at 81.1 µM] (inactive)
CCCCCCCCCCCC(C)=O | -0.629% (inactive)
CC(C)OCCO | -0.722% (inactive)
COc1ccccc1N1CCN(CC(O)COc2cc(OC)c(OC)c(OC)c2)CC1 (stereo not given) | -0.173% (inactive)
CNC(C)=O | 0.11% (inactive)
CCNC(=O)C(C)OC(=O)Nc1ccccc1 (stereo not given) | 0.24% (inactive)
CC(C)(C)c1ccc(N)cc1 | 0.769% (inactive)
C=COCCCCO | -0.0369% (inactive)
COc1cnc(NS(=O)(=O)c2ccc(N)cc2)nc1 | -0.2% (inactive)
NC(=O)CC[C@@H](N)C(=O)O | -1.28% (inactive)
C=CCOC(=O)CCCCCCCC | -0.419% [at 81.1 µM] (inactive)
CN(C)c1cc(NC(=O)CNC(C)(C)C)c(O)c2c1C[C@H]1C[C@H]3[C@H](N(C)C)C(=O)C(C(N)=O)=C(O)[C@@]3(O)C(=O)C1=C2O | 1.46% (inactive)
Cc1ccccc1C#N | 0.223% (inactive)
CC(=O)OC1CCC(C(C)(C)C)CC1 (stereo not given) | 1.04% (inactive)
Cc1cc(C)c(N)c(Cl)c1 | 0.0523% (inactive)
